Most compounds without a hit are left out; they make up all but 1.4% or so of the library.
S-ASM inh: Inhibitors of Secretory Acid Sphingomyelinase (S-ASM): qHTS | 0.006% of 340,000 active | placental ASM, HMU-PC fluorogenic substrate, 60 min | Sphingomyelin phosphodiesterase (Homo sapiens), P17405 | Potency, µM (top dose mostly 57.5 µM), for the others: at the highest dose activity change, negative = inhibition, actives largely listed as inhibitors | AID 504937, 2011; note: potency is the fitted concentration of half-maximal effect
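qHTS format. ASM enzyme prepared from human placenta hydrolyses the fluorogenic substrate HMU-PC0 (9 uM final) over 60 min at 37 °C after a 10 min compound preincubation.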
Akt phos inh: HTS Assay for Inhibitors of Akt Phophorylation: Primary Screen | Neuro2A IGF-stimulated pAkt S473 HTRF, 20 min; stronger effect = lower value | activity change, % for hits at 50 µM | 0.32% of 360,000 active | AID 651550, 2012; in the data active = activity change below about -80%; inconclusive = mostly about -51% to -80%; note: % is set by controls: 0 for no effect and ±100 for the full control effect
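Neuro2A cells (4,500/well, DMEM with 0.5% FBS) were treated with compound at a single 50 µM final concentration, stimulated with 6 nM IGF for 20 min at 37 °C, and lysed. Phospho-Akt Ser473 was read by HTRF as 665/615 ratio ×10^4.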
12-LOX inh: Primary qHTS assay for inhibitors of human arachidonate 12S-lipoxygenase (ALOX12): Round 2 | Polyunsaturated fatty acid lipoxygenase ALOX12 (Homo sapiens), P18054 | AID 1671190, 2021 | Potency, µM (highest dose often 108 µM), for the others: at the highest dose activity change, negative = inhibition, hits mostly inhibitors | purified 12hLO, xylenol orange hydroperoxide absorbance | 1.1% of 580,000 active; note: potency is the fitted concentration of half-maximal effect; % is set by controls: 0 for no effect and ±100 for the full control effect
Target sequence (P18054 whole entry, looked up): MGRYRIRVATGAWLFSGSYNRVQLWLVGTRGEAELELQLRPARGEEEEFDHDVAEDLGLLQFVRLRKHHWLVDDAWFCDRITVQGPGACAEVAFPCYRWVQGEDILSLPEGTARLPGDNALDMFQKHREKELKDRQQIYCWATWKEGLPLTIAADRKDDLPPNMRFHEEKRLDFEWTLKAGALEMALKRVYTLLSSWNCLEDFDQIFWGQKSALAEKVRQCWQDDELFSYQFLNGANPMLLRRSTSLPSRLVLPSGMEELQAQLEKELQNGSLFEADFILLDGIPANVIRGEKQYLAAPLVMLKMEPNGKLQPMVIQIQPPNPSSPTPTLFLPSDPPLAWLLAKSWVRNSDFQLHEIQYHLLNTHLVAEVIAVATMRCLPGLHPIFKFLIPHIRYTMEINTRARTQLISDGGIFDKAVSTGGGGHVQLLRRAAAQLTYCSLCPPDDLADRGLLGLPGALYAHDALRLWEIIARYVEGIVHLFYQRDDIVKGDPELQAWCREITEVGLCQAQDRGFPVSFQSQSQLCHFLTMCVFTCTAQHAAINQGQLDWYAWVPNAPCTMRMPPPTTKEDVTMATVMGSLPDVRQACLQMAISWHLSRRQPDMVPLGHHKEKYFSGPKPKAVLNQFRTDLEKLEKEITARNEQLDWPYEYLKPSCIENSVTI
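Hydroperoxide product was detected by ferrous iron/xylenol orange as the 573 to 405 nm absorbance ratio. Arachidonic acid at 40 uM (final) was turned over for 30 min at room temperature by 150 nM human 12hLO, pH 7.0 Hepes buffer, after 15 min compound preincubation.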
PTAP TSG101 blk: qHTS Assay for Iinhibitors of HIV-1 Budding by Blocking the Interaction of PTAP/TSG101. Tumor susceptibility gene 101 protein (Homo sapiens), Q99816. Fluorescence polarization, FITC-PTAP peptide / Tsg101 binding. Potency, µM (doses to about 115 µM), for the others: at the highest dose activity change, negative = inhibition, usual class: inhibitors. 340,000 tested, under 10 active. AID 493005, 2010; active = well fitted inhibition curve with a large enough effect in the main read-out, with a control signal flat, not every such curve was filed as active; inconclusive = small, poorly fitted or top-dose-only effect, or effect the other way, or a change in a side signal; inactive = no such curve, though single readings can be large or run the other way; note: potency is the fitted concentration of half-maximal effect; % of control where 0% means no effect
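Fluorescence anisotropy tracks displacement of a FITC-tagged PTAP peptide (50 nM) from the Tsg101 binding domain (10 uM), following a 20 min room-temperature incubation at pH 7.5.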
Vif-A3G inh: qHTS for Inhibitors of Vif-A3G Interactions: qHTS; DNA dC->dU-editing enzyme APOBEC-3G (Homo sapiens), Q9HC16; HeLa A3G-eYFP + Vif (tagged APOBEC3G with the HIV-1 protein that degrades it), YFP fluorescence, overnight; Potency, µM (titrated, usually from 46.1 µM), without a hit: at the highest dose activity, negative = active, most hits filed as inhibitors; 0.076% of 410,000 active; AID 602310, 2012; note: potency is the fitted concentration of half-maximal effect; % is set by controls: 0 for no effect and ±100 for the full control effect; nearly all actives have a fitted effect of over 60% in size
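HeLa cells stably expressing Vif and C-terminally eYFP-tagged A3G, seeded overnight at 37 deg C, then exposed to compound by pintool overnight at 37 deg C. Rise in yellow fluorescence (Ex 488/Em 500-530, Acumen) marks blocked Vif-driven A3G degradation.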
Vif-A3F inh: qHTS for Inhibitors of Vif-A3F Interactions: qHTS; HeLa A3F-eYFP + Vif (tagged APOBEC3F with the HIV-1 protein that degrades it), YFP fluorescence increase; Potency, µM (titrated, usually from 46.1 µM), inactives show top-dose activity, negative = active; 0.2% of 390,000 active; note: potency is the fitted concentration of half-maximal effect; % of control where 0% means no effect; nearly all actives have a fitted effect of over 65% in size
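Fluorescence increase (Ex 488/Em 500-530) after overnight compound treatment at 37 deg C flags inhibition of Vif-driven A3F-eYFP loss in stable HeLa A3F-eYFP/Vif cells seeded overnight beforehand.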
Starred values were filed as active, the others as inactive; i = inactive; ? = inconclusive; · = not tested or not shown; [ ] = remark or other dose. Unless noted, calls come from the whole dose curve; as a rule, active = well fitted curve in the direction sought with a large enough effect; inconclusive = small, poorly fitted or top-dose-only effect, or another doubt; inactive = no such curve, though single readings can be large; an effect the other way counts as inactive or inconclusive.

SMILES	S-ASM inh	Akt phos inh	12-LOX inh	PTAP TSG101 blk	Vif-A3G inh	Vif-A3F inh
COc1cc(C(=S)N2CCN(c3cccc(Cl)c3)CC2)ccc1O	-17%	i	45µM*	-9%	?	-24%
S=c1[nH]nc(-c2cccc(Cl)c2)n1Cc1ccccc1	0%	i	?	0%	0%	2%
CCOc1ccc(Br)cc1C(=O)Oc1ccc(C)cc1Br	·	·	1%	·	·	·
O=C1c2ccccc2C(Nc2cccnc2)N1Cc1ccccc1 (stereo unspecified)	-1%	i	-3%	-4%	-2%	-4%
N#Cc1cccc(COc2ccccc2C(N)=O)c1	·	·	-13%	·	·	·
Cc1ccccc1C(=O)N1CCC(c2nn(-c3ccc(Cl)cc3)c(=O)[nH]2)CC1	·	·	45µM*	·	·	·
Cc1cc2cc(CNC(=S)Nc3ccc(OC(F)F)cc3)ccc2[nH]1	-6%	i	?	-6%	-3%	4%
COc1ccc(-c2cc(C(F)(F)F)nc(S(C)(=O)=O)n2)cc1	5%	-98%*	?	0%	?	3%
CCSC1=N/C(=C\c2c(C)cc(C)cc2C)C(=O)S1	·	·	-37%	·	·	·
O=C(COc1ccc(F)cc1)Nc1ccc(-c2nnc3n2CCCC3)cc1	·	·	32µM*	·	·	·
O=c1cc(-c2ccc(O)c(O)c2)oc2c1ccc1ccccc12	-18%	i	0.35µM*	9%	-2%	0%
O=c1[nH]c(Nc2ccccc2)cc2cc(Br)ccc12	45%	i	16µM*	-20%	-31%	6%
CCN(CC)c1ccc(N2C(=O)CSC2=S)cc1	0%	i	i	-2%	-2%	0%
CCN1CCN(c2nc3ccccc3nc2C(C#N)S(=O)(=O)c2cccc(C)c2)CC1 (stereo unspecified)	·	·	14µM*	·	·	·
N#Cc1c(-c2cccc(Br)c2)cc(-c2ccco2)[nH]c1=O	i	i	18µM*	-2%	-9%	-5%
CCCc1nnc(SCC(=O)Nc2ccccc2Cl)n1-n1cccc1	·	·	74%	·	·	·
CCC(c1nc2ccccc2[nH]1)N(C(=O)Cc1cc(OC)cc(OC)c1)c1ccc(N2CCOCC2)cc1 (stereo unspecified)	·	i	1%	·	-4%	·
COC(=O)C1=C(CN2CCN(C(C)C)CC2)NC(=O)NC1c1ccc(C)cc1 (stereo unspecified)	·	·	-12%	·	·	·
COc1cccc(C(CNC(=O)CCc2nnc(-c3ccsc3)o2)N(C)C)c1 (stereo unspecified)	·	·	6%	·	·	·
COC(=O)N/N=C(\C)c1cccc(C(F)(F)F)c1	0%	i	-20%	-7%	1%	3%
COc1cc(C(=O)N2CCN(C3CCCCC3)CC2)cc(OC)c1OC	-1%	i	2%	2%	-9%	7%
OCC[n+]1ccc(/C=C/c2c[nH]c3ccccc23)cc1	-15%	i	?	?	?	3.5µM*
COc1cccc(C#Cc2c(CO)[nH]c3ccccc23)c1	17%	i	50µM*	-1%	-15%	-5%
Cc1ccc(-c2cc(-c3n[nH]c(=S)o3)c3ccccc3n2)cc1	-1%	i	2.2µM*	0%	-2%	6%
Nc1c(C(=O)Nc2nccs2)sc2nc(-c3cccs3)cc(C(F)(F)F)c12	5%	·	266%	5%	8.9µM*	?
SMILES	S-ASM inh	Akt phos inh	12-LOX inh	PTAP TSG101 blk	Vif-A3G inh	Vif-A3F inh
O=Cc1ccc(-c2ccc(Br)cc2Cl)o1	·	·	40%	·	·	·
Cc1c2cnn(CC(=O)Nc3c(F)c(F)cc(F)c3F)c(=O)c2c(C)n1Cc1ccccc1F	-3%	i	20µM*	-4%	1%	-4%
CC(C)c1noc([C@@H]2C[C@H](NC(=O)C3CCCCC3)CN2C)n1	·	·	16%[176 µM]	·	·	·
O=C(NCc1ccccn1)C1CCN(Cc2cnn(-c3ccccc3)c2-n2cccc2)CC1	1%	·	1%	2%	1%	-2%
OC(COc1ccccc1)CN1CCC(Cc2ccccc2)CC1 (stereo unspecified)	-4%	i	7.9µM*	-4%	1%	3%
CC1CCN(C(=S)c2cn(Cc3cccc(F)c3)c3ccccc23)CC1	-2%	i	45µM*	-7%	0%	6%
CN1CCN(c2ncncc2-c2cccnc2)CC1	·	·	-32%	·	·	·
O=C1C=CC(=O)C(CNc2ccc(C(=O)OCc3ccccc3)cc2)=C1	-6%	i	16µM*	-2%	?	-22%
Fc1cccc(CCN2C(=S)NC[C@@H]2Cc2ccccc2)c1	-10%	i	?	-6%	1%	2%
Cc1cc(C)c2c(N)c(C(=O)Nc3nccs3)sc2n1	190%	i	0%	0%	1%	-5%
CC(C)C(NC(=O)c1ccc2c(c1)NC(=O)CS2)c1cccs1 (stereo unspecified)	·	·	13%	·	·	·
CC[n+]1c(C)cc(C)n1-c1ccccc1	6%	i	40µM*	-4%	1%	-2%
O=C(O)c1cccc(N2C(=O)/C(=C/c3ccc([N+](=O)[O-])cc3)C=C2c2ccccc2)c1	-1%	i	35µM*	1%	0%	-9%
O=C(COc1ccc(F)cc1)N1CCC(c2n[nH]c(=O)n2-c2ccccc2)CC1	·	·	6%	·	·	·
COc1cc(C2C(C#N)=C(N)N(Nc3ccccc3)C3=C2C(=O)CC(C)(C)C3)ccc1OCc1ccccc1 (stereo unspecified)	91%	i	3%	-6%	0%	12%
O=S(=O)(N[C@@H]1C[C@H](Cn2cc(-c3cccnc3)nn2)[C@@H](O)[C@H]1O)c1ccccc1	·	·	20µM*	·	·	·
COc1ccc(/C=C(\C#N)c2nc3ccccc3[nH]2)cc1I	·	·	6.3µM*	·	·	·
COc1ccc(-n2c(C)cc(/C=C3\SC(=S)NC3=O)c2C)cc1	-7%	i	?	0%	-21%	10µM*
COC(=O)c1ccc(NC(=S)NC(=O)C2CCC2)cc1	-2%	i	?	-7%	-7%	-31%
